Inconclusive results are not listed. Active and inactive are the calls of the source. Unless noted, calls come from the whole dose curve.
Tests used:
[1] = Nuclear factor erythroid 2-related factor 2/antioxidant responsive element (Nrf2/ARE) small molecule agonists: qHTS cell viability counter screen in human keratinocytes (AID 1919968; active = well fitted curve in the direction sought with a large enough effect in the repeat runs; an effect the other way counts as inactive or inconclusive; note: nearly all actives have a fitted effect of over 55% in size)
In short: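 KeratinoSens cells (HaCaT keratinocytes stably carrying an ARE-luciferase reporter) were seeded at 1,500 cells/well and rested 5 h at 37 C/5% CO2. They were then exposed to compounds in DMSO for 23 h. Viability was read by CellTiter-Fluor fluorescence after 1 h.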

[2] = Nuclear factor erythroid 2-related factor 2/antioxidant responsive element (Nrf2/ARE) small molecule agonists: luciferase reporter gene qHTS assay in human keratinocytes (AID 1919969); note: nearly all actives have a fitted effect of over 35% in size
[3] = molecular target: Gonadotropin-releasing hormone receptor (Homo sapiens) (UniProt P30968); test: Human gonadotropin-releasing hormone receptor (GnRHR) small molecule agonists, calcium flux assay in GnRHR-HEK293 cells (AID 1920063); note: nearly all actives have a fitted effect of over 35% in size
Chain of Gonadotropin-releasing hormone receptor (Homo sapiens) (P30968 whole entry, looked up): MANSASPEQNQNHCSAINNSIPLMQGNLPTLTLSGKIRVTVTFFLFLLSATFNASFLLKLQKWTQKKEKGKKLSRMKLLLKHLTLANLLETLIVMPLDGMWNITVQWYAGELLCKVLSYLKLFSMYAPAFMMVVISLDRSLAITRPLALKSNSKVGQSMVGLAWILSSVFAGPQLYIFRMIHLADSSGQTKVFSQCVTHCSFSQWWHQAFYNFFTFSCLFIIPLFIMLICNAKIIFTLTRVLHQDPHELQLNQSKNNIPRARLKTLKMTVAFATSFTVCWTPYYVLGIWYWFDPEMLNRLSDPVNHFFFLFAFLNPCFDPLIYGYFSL
In short: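 HEK293 cells stably expressing human GnRHR were plated 18 h at 37 °C, loaded with calcium dye 1 h at 37 °C, then given compound in agonist mode; fluorescence (Ex/Em 480/540) read kinetically for 3 min at 1 s intervals.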

[4] = molecular target: KiSS-1 receptor (Homo sapiens) (UniProt Q969F8); test: Human kisspeptin (KISS1R) small molecule agonists, calcium flux assay in KISS1R-HEK293 cells (AID 1920064; active = well fitted curve in the direction sought with a large enough effect in the repeat runs; an effect the other way counts as inactive or inconclusive)
Chain of KiSS-1 receptor (Homo sapiens) (Q969F8 whole entry, looked up): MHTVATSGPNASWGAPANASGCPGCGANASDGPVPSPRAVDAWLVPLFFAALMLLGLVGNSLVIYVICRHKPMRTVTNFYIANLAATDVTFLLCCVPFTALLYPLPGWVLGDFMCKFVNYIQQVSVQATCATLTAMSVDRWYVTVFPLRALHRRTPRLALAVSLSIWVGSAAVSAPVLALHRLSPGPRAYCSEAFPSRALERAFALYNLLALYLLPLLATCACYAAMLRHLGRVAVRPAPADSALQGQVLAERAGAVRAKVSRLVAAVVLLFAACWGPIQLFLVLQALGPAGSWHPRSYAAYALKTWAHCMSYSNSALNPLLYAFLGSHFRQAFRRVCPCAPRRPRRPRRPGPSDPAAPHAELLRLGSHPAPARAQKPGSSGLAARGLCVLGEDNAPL
In short: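 HEK293 cells stably expressing human KISS1R were plated 18 h at 37 °C, loaded with calcium dye for 1 h at 37 °C, then given compound by pin tool. Fluorescence (Ex/Em 480/540) was read kinetically for 3 min.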

[5] = G protein-coupled receptor (GPCR) small molecule agonists, calcium flux assay: HEK293 wild type cell line counter screen (AID 1920065)
In short: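 Cells were plated and cultured 18 h at 37 C/5% CO2, then loaded with calcium dye for 1 h at 37 C. Compounds in DMSO were pin-transferred in agonist mode, and fluorescence (Ex/Em 480/540) was read kinetically for 3 min at 1 s intervals.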

[6] = p53 small molecule agonists, cell-based qHTS assay with human liver microsomes (AID 1963577);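 note: p53 response element beta-lactamase reporter cells with liver microsomes plus NADPH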
In short: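 With metabolic activation: human liver microsomes (0.5 mg/mL final) plus NADPH (0.5 mg/mL final) added alongside compounds to p53RE-bla cells; 16 h 37 C exposure; beta-lactamase read by LiveBLAzer fluorescence.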

[7] = p53 small molecule agonists, cell-based qHTS assay with rat liver microsomes (AID 1963578)
In short: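 Metabolic activation by rat liver microsomes and NADPH, each 0.5 mg/mL final, added right after compounds to p53RE-bla reporter cells (4,000/well, plated 5 h earlier). 16 h at 37 C, then LiveBLAzer substrate for 2 h at room temperature in the dark; fluorescence read-out.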

[8] = p53 small molecule agonists, cell-based qHTS assay with human liver microsomes: qHTS cell viability counter screen (AID 1963579); note: nearly all actives have a fitted effect of over 45% in size
In short: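 Metabolic activation used human liver microsomes and NADPH, both 0.5 mg/mL final, over 16 hours at 37 C on p53RE-bla cells (4,000/well). Cytotoxicity measured by CellTiter-Glo luminescence, 30 min at room temperature.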

[9] = p53 small molecule agonists, cell-based qHTS assay with rat liver microsomes: qHTS cell viability counter screen (AID 1963580); note: nearly all actives have a fitted effect of over 45% in size
In short: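 HCT-116 p53RE-bla, 4,000 cells/well, 5 h pre-incubation; cpd + rat liver microsomes 0.5 mg/mL + NADPH 0.5 mg/mL (final); 16 h, 37 C; CellTiter-Glo, 30 min RT; luminescence.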

[10] = p53 small molecule agonists, cell-based qHTS assay: qHTS cell viability counter screen (AID 1963581); note: nearly all actives have a fitted effect of over 45% in size
In short: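 p53RE-bla HCT-116 cells were exposed to compounds for 16 h at 37 C; after the beta-lactamase FRET read in the same wells, CellTiter-Glo was added and luminescence (intracellular ATP) read after 30 min at room temperature.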

[11] = p53 small molecule agonists, cell-based qHTS assay (AID 1963582; active = well fitted activation curve with a large enough effect in the signal ratio in the repeat runs, not every such curve was filed as active; the % refers to the signal ratio)
In short: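 p53RE-bla beta-lactamase reporter cells rested 5 h at 37 C/5% CO2, then received compounds in DMSO by pin transfer and were incubated 16 h at 37 C. LiveBLAzer B/G FRET substrate was loaded for 2 h at room temperature before fluorescence reading.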

[12] = molecular target: 5-hydroxytryptamine receptor 2A (Homo sapiens) (UniProt P28223); test: 5-hydroxytryptamine receptor 2A (HTR2A) small molecule agonists, cell-based qHTS assay (AID 1963587); note: nearly all actives have a fitted effect of over 30% in size
Chain of 5-hydroxytryptamine receptor 2A (Homo sapiens) (P28223 whole entry, looked up): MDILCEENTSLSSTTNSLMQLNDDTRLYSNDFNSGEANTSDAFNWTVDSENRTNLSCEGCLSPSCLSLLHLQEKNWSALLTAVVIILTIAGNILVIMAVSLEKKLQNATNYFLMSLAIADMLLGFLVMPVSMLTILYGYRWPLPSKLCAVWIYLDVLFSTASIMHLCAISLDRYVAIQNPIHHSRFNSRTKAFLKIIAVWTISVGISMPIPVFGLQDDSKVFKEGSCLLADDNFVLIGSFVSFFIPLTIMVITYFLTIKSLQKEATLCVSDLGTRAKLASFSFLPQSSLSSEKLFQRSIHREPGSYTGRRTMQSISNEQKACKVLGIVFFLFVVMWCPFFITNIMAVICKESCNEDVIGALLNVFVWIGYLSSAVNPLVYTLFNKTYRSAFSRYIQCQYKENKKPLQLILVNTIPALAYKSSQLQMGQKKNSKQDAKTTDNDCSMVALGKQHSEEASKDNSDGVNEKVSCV
In short: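 Kinetic calcium-flux fluorescence (2 min, 1 sec intervals) after compound addition in agonist mode. HTR2A-CHO cells were cultured 18 h, then dye-loaded 1 h at 37 C.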

[13] = molecular target: Muscarinic acetylcholine receptor M1 (Homo sapiens) (UniProt P11229); test: Cholinergic receptor muscarinic 1 (CHRM1) small molecule agonists, cell-based qHTS assay (AID 1963589); note: nearly all actives have a fitted effect of over 35% in size
Chain of Muscarinic acetylcholine receptor M1 (Homo sapiens) (P11229 whole entry, looked up): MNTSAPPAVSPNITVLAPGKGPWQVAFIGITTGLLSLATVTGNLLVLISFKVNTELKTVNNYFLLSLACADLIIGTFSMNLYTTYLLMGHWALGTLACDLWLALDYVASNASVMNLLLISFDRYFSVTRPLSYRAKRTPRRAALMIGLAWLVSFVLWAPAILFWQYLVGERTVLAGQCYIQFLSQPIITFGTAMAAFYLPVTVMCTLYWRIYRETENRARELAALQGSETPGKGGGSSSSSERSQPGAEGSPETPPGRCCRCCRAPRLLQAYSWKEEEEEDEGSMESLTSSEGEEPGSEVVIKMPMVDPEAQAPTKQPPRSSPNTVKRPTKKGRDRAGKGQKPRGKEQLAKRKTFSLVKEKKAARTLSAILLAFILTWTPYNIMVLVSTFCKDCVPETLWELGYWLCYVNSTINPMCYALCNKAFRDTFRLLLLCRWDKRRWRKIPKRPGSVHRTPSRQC
In short: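 CHO cells stably expressing human CHRM1, seeded 18 h at 37 C/5% CO2, dye-loaded 1 h at 37 C, then given compound in agonist mode; intracellular calcium fluorescence read kinetically at 1 s intervals. Fifteen concentrations, three independent runs.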

[14] = cAMP Responsive Elements (CRE) small molecule agonists, cell-based qHTS assay (AID 1963590)
In short: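 CRE-bla HEK 293T cells in DMEM with 10% dialyzed FBS, NEAA, pyruvate and 25 mM HEPES were plated 18 h at 37 C/5% CO2, then exposed to compounds in DMSO for 3 h before LiveBLAzer B/G FRET substrate addition.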

[15] = cAMP Responsive Elements (CRE) small molecule antagonists, cell-based qHTS assay (AID 1963591; active = well fitted inhibition curve with a large enough effect in the signal ratio in the repeat runs, not every such curve was filed as active; the % refers to the signal ratio)
In short: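 CRE-bla HEK293T cells were plated 18 h at 37 °C/5% CO2, pinned with compound in DMSO, then stimulated with NKH477 at 0.25 uM final for 3 h. LiveBLAzer B/G FRET substrate was added and plates incubated 2 h at room temperature.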

[16] = molecular target: Beta-2 adrenergic receptor (Homo sapiens) (UniProt P07550); test: Adrenergic beta2 receptor (ADRB2) small molecule agonists, cell-based qHTS assay (AID 1963593);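 note: CHO cells stably overexpressing human ADRB2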
Chain of Beta-2 adrenergic receptor (Homo sapiens) (P07550 whole entry, looked up): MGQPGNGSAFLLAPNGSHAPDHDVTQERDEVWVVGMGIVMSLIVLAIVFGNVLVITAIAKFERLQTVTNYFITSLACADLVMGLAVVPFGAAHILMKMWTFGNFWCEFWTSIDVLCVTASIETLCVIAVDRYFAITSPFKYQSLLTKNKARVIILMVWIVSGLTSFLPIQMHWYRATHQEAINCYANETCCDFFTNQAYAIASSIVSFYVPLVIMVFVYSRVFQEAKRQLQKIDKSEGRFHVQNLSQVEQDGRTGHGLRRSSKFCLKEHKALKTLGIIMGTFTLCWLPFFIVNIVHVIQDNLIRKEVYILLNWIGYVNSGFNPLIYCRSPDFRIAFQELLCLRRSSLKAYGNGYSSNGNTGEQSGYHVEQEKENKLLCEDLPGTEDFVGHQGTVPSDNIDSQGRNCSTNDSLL
In short: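 CHO cells stably over-expressing ADRB2 were plated overnight at 37C, then dosed with compounds plus a stimulation mix containing 100uM IBMX and 25uM Ro-20-1724 for 0.5hr at room temperature. cAMP was measured by HTRF competition, 1hr.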

[17] = molecular target: D(2) dopamine receptor (Homo sapiens) (UniProt P14416); test: Dopamine D2 receptor (DRD2) small molecule agonists, cell-based qHTS assay (AID 1963594); note: nearly all actives have a fitted effect of over 35% in size
Chain of D(2) dopamine receptor (Homo sapiens) (P14416 whole entry, looked up): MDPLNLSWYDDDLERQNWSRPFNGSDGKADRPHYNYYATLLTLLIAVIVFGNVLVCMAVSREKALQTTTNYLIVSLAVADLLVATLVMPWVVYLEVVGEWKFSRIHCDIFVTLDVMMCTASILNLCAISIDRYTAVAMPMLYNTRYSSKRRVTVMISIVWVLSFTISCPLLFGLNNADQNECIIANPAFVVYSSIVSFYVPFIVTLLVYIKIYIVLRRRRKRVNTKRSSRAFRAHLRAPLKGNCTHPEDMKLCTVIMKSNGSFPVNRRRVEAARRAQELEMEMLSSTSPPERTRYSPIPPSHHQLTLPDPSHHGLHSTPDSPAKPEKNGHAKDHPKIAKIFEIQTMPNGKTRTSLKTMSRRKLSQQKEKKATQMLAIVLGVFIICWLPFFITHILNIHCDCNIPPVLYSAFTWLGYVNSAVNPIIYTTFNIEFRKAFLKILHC
In short: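 cAMP accumulation in DRD2-HEK293 cells measured by HTRF after 1 h detection; compounds added 10 min before NKH477 (200nM […]) forskolin-analogue stimulation, 30 min at room temperature, with Ro20-1724 present at 0.1 mM final.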

[18] = molecular target: D(2) dopamine receptor (Homo sapiens) (UniProt P14416); test: Dopamine D2 receptor (DRD2) small molecule antagonists, cell-based qHTS assay (AID 1963595; active = well fitted inhibition curve with a large enough effect in the signal ratio in the repeat runs, with a control signal flat; the % refers to the signal ratio)
In short: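 DRD2-HEK293; 0.1 mM Ro20-1724; cpd 10 min RT; NKH477 200 nM + quinpirole 12 nM, 30 min RT; HTRF cAMP (cAMP-d2/anti-cAMP cryptate), 665/620 nm ratio after 1 h.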

[19] = molecular target: Beta-2 adrenergic receptor (Homo sapiens) (UniProt P07550); test: Adrenergic beta2 receptor (ADRB2) small molecule antagonists, cell-based qHTS assay (AID 1963592); note: series mostly up to about 92 µM; nearly all actives have a fitted effect of over 50% in size
In short: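 Cells (CHO, stable ADRB2 overexpression) incubated 18-20hr at 37C; compounds added from DMSO; agonist mix (1nM isoproterenol, 100uM IBMX, 25uM Ro-20-1724) added; 0.5hr RT; d2-cAMP and anti-cAMP-cryptate added; 1hr RT; 665/615 nm read.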

[20] = molecular target: Muscarinic acetylcholine receptor M1 (Homo sapiens) (UniProt P11229); test: Cholinergic receptor muscarinic 1 (CHRM1) small molecule antagonists, cell-based qHTS assay (AID 1963588); note: nearly all actives have a fitted effect of over 40% in size
In short: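 CHRM1-CHO calcium-flux assay, antagonist mode. Cells were seeded 18 h, dye-loaded 1 h at 37 C and given compound for 5 min at RT, then acetylcholine was added at 50nM. FDSS fluorescence was read 3 min; 15 concentrations, three runs.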

Measured: Potency

CC(C)NCCCC1(C(N)=O)c2ccccc2-c2ccccc21
inactive: [1] | [2] | [3] | [4] | [5] | [6] | [7] | [8] | [9] | [10] | [11] | [12] | [13] | [14] | [15] | [16] | [17] | [18]

C=C(C)C1CC=C(C)C(O)C1 (stereo not drawn)
inactive: [1] | [2] | [3] | [4] | [5] | [6] | [7] | [8] | [9] | [10] | [11] | [12] | [13] | [14] | [15] | [19] | [17] | [18]

O=[N+]([O-])c1ccc(F)c(Cl)c1
inactive: [1] | [2] | [3] | [4] | [5] | [6] | [7] | [8] | [9] | [10] | [11] | [20] | [13] | [14] | [15] | [17] | [18]

COc1ccc(C(=O)N2CCN(CC(=O)N3CCOCC3)CC2)cc1
inactive: [1] | [2] | [3] | [4] | [5] | [6] | [7] | [8] | [9] | [10] | [11] | [20] | [13] | [14] | [19] | [16] | [17]

COc1cc(C(=O)OC(COCCC(C)C)CN2CCOCC2)cc(OC)c1OC (stereo not drawn)
inactive: [1] | [2] | [3] | [4] | [5] | [6] | [7] | [8] | [9] | [10] | [11] | [12] | [20] | [13] | [17]

O=C(Nc1ccc([N+](=O)[O-])cc1)Nc1ccc([N+](=O)[O-])cc1
inactive: [1] | [2] | [3] | [4] | [5] | [6] | [7] | [8] | [9] | [10] | [11] | [12] | [20] | [14] | [15] | [19] | [17] | [18]

COc1ccc(-c2cc(C(F)F)nn2-c2ccc(S(N)(=O)=O)cc2)cc1F
inactive: [1] | [2] | [3] | [4] | [5] | [6] | [7] | [8] | [9] | [10] | [11] | [12] | [20] | [17] | [18]

— PubChem BioAssay (Tox21)
